# Source: PubChem (National Center for Advancing Translational Sciences (NCATS))
# Shown are actives, neighbours in structure and some others; about 6% of the full set was active somewhere.
# D3 ag: agonists of human D3 dopamine receptor; P35462; D3R DiscoveRx beta-arrestin cells, luminescence, 90 min; max activation, %; hit rate 0.58% among 410,000; in the data active = max activation above about 30%; note: 0% is about no effect
# Target sequence (P35462 whole entry, looked up): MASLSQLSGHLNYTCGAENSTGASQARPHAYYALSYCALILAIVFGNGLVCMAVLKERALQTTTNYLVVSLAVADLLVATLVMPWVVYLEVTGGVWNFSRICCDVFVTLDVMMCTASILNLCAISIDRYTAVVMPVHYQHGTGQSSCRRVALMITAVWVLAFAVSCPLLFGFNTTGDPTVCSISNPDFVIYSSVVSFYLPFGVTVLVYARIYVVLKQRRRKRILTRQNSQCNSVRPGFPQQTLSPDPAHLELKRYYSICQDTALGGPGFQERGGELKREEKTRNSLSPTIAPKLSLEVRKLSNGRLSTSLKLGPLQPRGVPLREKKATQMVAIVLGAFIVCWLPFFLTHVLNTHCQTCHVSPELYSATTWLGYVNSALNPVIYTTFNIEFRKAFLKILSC
#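 Agonist mode: compounds and dopamine controls were applied to plated cells for 90 min at 37 degrees C after an overnight attachment at 1500 cells/well. Luminescent read-out followed 30 - 60 minutes at room temperature with DiscoveRx detection reagent.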
# Chronic BCR inh: chronic active BCR signaling inhibition. ABC-DLBCL IkBa-CBG/CBR reporter, luminescence ratio, 4 h. AID 493014. Potency, µM (highest dose often 46.1 µM), without a hit: at the highest dose activity change, negative = inhibition, usual class: inhibitors. hit rate 0.05% among 340,000; active = well fitted inhibition curve with a large enough effect in the signal ratio, with a control signal flat, not every such curve was filed as active; inconclusive = small, poorly fitted or top-dose-only effect, or effect the other way, or a change in a side signal; the % refers to the signal ratio;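 note: potency is the fitted concentration of half-maximal effect; plate controls were basal doxycycline-induced cells for no effect and cells given 10 µM MG132 for full effect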
#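 Concentration-response series (up to 46 uM) were applied to TMD8 dual-reporter cells for 4 h at 37C with doxycycline. Green/red ratio, after filter-overlap correction, defined %Activity; red signal alone was normalised to basal cells and zero luminescence.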
# D3 antag: blocks the human D3 dopamine receptor; P35462; D3R cells, DiscoveRx beta-arrestin luminescence, antagonist mode; hits give low values; max response, negative = inhibition, %; hit rate 2.5% among 360,000; AID 652054; in the data active = max response below about -50%; inconclusive = no clear call, values can overlap the other calls; note: % is set by controls: 0 for no effect and ±100 for the full control effect
#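 Cells plated overnight at 1500 cells/well, then exposed to library compounds with dopamine controls for 90 minutes at 37 degrees C. DiscoveRx reagent added for 30–60 minutes at room temperature; luminescence read, quantitative HTS format.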
# D1 potentiator: potentiators of human D1 dopamine receptor; P21728; HEK293 TREx D1 cells, calcium flux, dopamine EC20 potentiation; potentiation, % at 10 µM; hit rate 0.036% among 360,000; AID 504651; in the data active = potentiation above about 30%; note: 0% is about no effect
# D1 antag: human D1 dopamine receptor antagonism; P21728; HEK293 TREx D1 cells, calcium flux, dopamine EC80; hits give low values; activity change, negative = inhibition, % at 10 µM; hit rate 3.2% among 360,000; AID 504652; in the data active = activity change below about -30%; note: % is set by controls: 0 for no effect and ±100 for the full control effect
#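 Tetracycline-induced HEK293 Trex D1 cells, force-coupled to calcium, dye-loaded; compounds added and read 180 s, then EC80 dopamine added and calcium flux tracked kinetically another 180 s.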
# D1 ag: human D1 receptor agonism; activation, % at 2 µM; AID 504660; HEK293 T-REx D1 cells, calcium flux, agonist mode; hit rate 1% among 360,000; in the data active = activation above about 30%; note: 0% is about no effect
#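 Tetracycline-induced HEK293 TREx D1 cells, force-coupled to calcium signalling, were dye-loaded with a no-wash calcium kit. Compound was pin-added after a 10 s baseline. Fluorescence was read kinetically at 1 cycle/s for 180 s, with calcium rises flagged as agonism.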
# Numbers without * were called inactive; ? = inconclusive; · = no result shown; ! = a repeat was not active.
SMILES,D3 ag,Chronic BCR inh,D3 antag,D1 potentiator,D1 antag,D1 ag
O=C(O)COc1ccc(-c2nnn(CC(=O)O)n2)cc1,-10,·,-19,-6,-36*,0
COc1ccccc1CNC(=O)c1ccc(N2CCCC2)c(NC(=O)NCc2ccccc2)c1,-4,·,·,0,12,5
CCN(c1ccccc1)S(=O)(=O)c1ccc(OC)c(NC(=O)Cc2ccc(F)cc2)c1,-6,-1%,3,-2,-3,9
CN(C)c1cc(Nc2ccc(O)cc2)c([N+](=O)[O-])c2nonc12,-13,3%,-4,-2,8,5
Cc1ccc(S(=O)(=O)N2CCOCC2)cc1C(=O)NC1CCN(Cc2ccccc2)CC1,-18,·,7,·,·,·
O=C(C1CC1)N1CCc2cc(Br)cc(S(=O)(=O)Nc3ccc(F)c(F)c3)c21,15,·,·,0,-31*,9
CN1C(=O)Cc2cc(S(=O)(=O)CCC(=O)Nc3ccccc3)ccc21,2,·,·,-2,-24,2
O=C(N/N=C/c1cc([N+](=O)[O-])ccc1O)C1C2CCCCC21 (stereo unspecified),·,?,·,-1,-6,0
O=C1C2C(C(=O)N1/N=C/c1cc([N+](=O)[O-])c(O)cc1O)C1C=CC2C12CC2 (stereo unspecified),-3,2%,?,-1,-4,1
COc1ccccc1NC(=O)NCC(c1ccco1)N1CCCCC1 (stereo unspecified),-15,3%,?,-4,-41*,5
O=C1CC(NCc2ccc3c(c2)OCO3)C(=O)N1CCc1ccccc1 (stereo unspecified),-4,?,-5,-2,-11,18
Cc1sc(NC(=O)c2ccco2)nc1-c1ccc2c(c1)CC(C)N2C(=O)C1CC1 (stereo unspecified),42*,?,27,9,6,1
Nc1c(C(=O)NCc2ccc3c(c2)OCO3)nnn1Cc1ccc(Br)cc1,3,-18%,3,4,-4,31*
O=C(C1CCCN(S(=O)(=O)c2cccc3cccnc23)C1)N1CCN(c2ccc(F)cc2)CC1 (stereo unspecified),-5,-2%,-30,-3,-36*,1
CCOC(=O)C1CCN(C(=O)CCn2c(=O)[nH]c3ccsc3c2=O)CC1,-3,1%,-10,-7,-37*,2
CCC1CCCCN1C(=O)c1cc(COc2ccc3ncccc3c2)on1 (stereo unspecified),6,6%,14,-4,-42*,12
COc1ccc(OC)c(/C(O)=C/C(=O)C(=O)Nc2ccccc2OC)c1,8,-2%,-67*,-3,5,0
CN(C)S(=O)(=O)Oc1ccsc1C(=O)Nc1ccc(Cl)c(Cl)c1,-6,?,-14,-7,-55*,36*
COc1ccccc1/C=C/C(=O)NCC(=O)N/N=C/c1cc(Br)ccc1OC,-22,?,-71*,0,·,0
COc1cccc(NC(=O)N(CCCN2CCOCC2)C(C)c2cc3cccc(OC)c3o2)c1 (stereo unspecified),-14,-11%,?,-3,-4,0
CC(CNC(=O)c1nnc(Cc2ccc(F)cc2)o1)c1ccccc1 (stereo unspecified),-12,·,·,1,-6,0
CCOC(=O)C1C(c2cccc(Cl)c2Cl)NC(=O)NC1(O)C(F)(F)F (stereo unspecified),-2,-8%,21,-4,-59*,-3
Oc1c(Cl)cc(Cl)cc1/C=N/Nc1ncc(Br)cn1,-25,?,-107*,-14,-28,3
O=C(CCCN1C(=O)c2ccccc2C1=O)Nc1ccc(Br)cn1,0,13%,17,1,-13,0
CCC(=O)Nc1ccc(Cl)c(NC(=S)NC(C)=O)c1,-4,-3%,-12,-3,19,0
SMILES,D3 ag,Chronic BCR inh,D3 antag,D1 potentiator,D1 antag,D1 ag
Cc1cc(C2=NNC(=Nc3ccccc3)SC2)c(C)n1C,4,?,2,-4,-32*,1
COC(=O)c1nnn(CC(=O)Nc2cc(F)ccc2F)c1C(=O)OC,-9,·,·,2,-3,6
Cc1cccc(C)c1NC(=O)C(c1ccccc1)N(C)CCc1ccccc1 (stereo unspecified),7,·,-6,·,·,·
COc1cccc(/C=C/C(=O)NNC(=O)CCN2CCN(Cc3ccccc3)CC2)c1,-20,10%,-53*,-4,-10,4
COCCN1C(=O)/C(=C/c2ccc(N3CCCC3)cc2C)SC1=S,1,-6%,7,4,-9,224*
Cc1cc(C)c(OCC(=O)Nc2ccccc2N2CCOCC2)c(C)c1,8,-5%,-3,2,4,44*
CC(=O)c1sc2nc(-c3ccc(C)cc3)c3c(c2c1N)CCCC3,52*,0%,68,-4,3,4
CCCc1nnc(NC(=O)Cc2coc3ccc(C)cc23)s1,0,·,·,0,0,-1
S=C(NCCCN1CCOCC1)NN=C1c2ccccc2-c2ccccc21,-18,·,-71*,·,·,·
COc1cc(CNc2ncnc3c2ncn3[C@H]2CN(Cc3ccco3)C[C@@H](CO)O2)cc(OC)c1OC,3,·,5,·,·,·
O=C(C1CCN(S(=O)(=O)c2cccc3cccnc23)CC1)N1CCN(c2ccccc2)CC1,1,3%,9,-6,-23,-1
CCN=C1S/C(=C\c2ccc(N3CCOCC3)cc2C)C(=O)N1CC,9,0%,15,4,9,0
O=S(=O)(/N=C(/c1ccccc1)N1CCOCC1)c1ccc(Br)cc1,1,1%,5,0,11,2
CCN(C(=O)COC(=O)c1c(C)nsc1NC)c1ccccc1,4,7%,21,·,-3,31*
CCOC(=O)/C(=C/c1ccc(OC(=O)c2ccccc2)cc1)C(C)=O,1,-1%,17,-13,0,-1
O=C(C[C@@H]1C[C@@H]2c3cc(NS(=O)(=O)c4ccc(F)cc4)ccc3O[C@@H]2[C@@H](CO)O1)NC1CCCCC1,-5,·,-17,·,·,·
COc1ccc(S(=O)(=O)Nc2cccc3c2O[C@@H](CN(C)Cc2ccc(C(=O)O)cc2)[C@@H](C)CN([C@H](C)CO)C3=O)cc1,50*,-1%,3,·,·,·
CCOc1ccc(NC(=O)CSc2ncc(-c3ccc(F)cc3)n2Cc2ccco2)cc1,1,?,1,-2,-3,5
CN1CCc2c(sc3c2C(=O)NC(c2ccc(OC(=O)c4ccccc4)cc2)N3)C1 (stereo unspecified),-25,·,·,-2,-10,114*
NCCc1cnc[nH]1,9,-13%,-1,-3,-12,53*!
O=C1/C(=C/c2ccccc2)Oc2cc(OC(=O)N3CCOCC3)ccc21,8,-1%,14,-5,-28,8
